# In PubChem BioAssay:
# The source made the active and inactive calls.
# How the values were obtained:
# [1] = test system: PRMT1 (protein arginine N-methyltransferase 1); assay: small molecules binding arginine methyltransferase PRMT1 – biochemical, small-molecule microarray, 635 nm fluorescence, primary screen (AID 1088); conditions: higher = more signal;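 further: binding of Prmt1 protein to compounds spotted on small-molecule microarray slides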
# [2] = growth effects on S. cerevisiae YJM789 – YJM789 clinical isolate, OD600, 24 h, basal, primary screen (AID 1089); conditions: higher = more signal, called active from +8 up or from −8 down;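 further: growth of clinical yeast isolate S. cerevisiae YJM 789 seeded 1000 cells per well; test concentration not given here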
# [3] = S. pombe growth modifiers, basal conditions – strain 972, OD600, 24 h, no modulator, primary screen (AID 1090);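 further: basal condition with compound alone and no growth modifier present; test concentration not given here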; conditions: S. pombe 972 growth, higher = more signal, called active from +8 up or from −8 down
# [4] = budding yeast growth modifiers under rapamycin – strain BY4716, OD600, 96 h, primary screen (AID 1091); further: test concentration not given here; conditions: S. cerevisiae BY4716 + rapamycin, higher = more signal, called active from +8 up or from −8 down
# [5] = target: Torsin-1A-interacting protein 2 (Homo sapiens) (UniProt Q8NFQ8); assay: small molecules binding lysate-expressed LULL1 – cell lysate, human LULL1 lysate, 635/667 nm fluorescence, primary screen (AID 1092); conditions: small-molecule microarray, hLULL1 lysate binding, 635 nm fluorescence; higher = more signal;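 further: probe is lysate of COS7 cells overexpressing human LULL1; score merges per-feature 667 nm fluorescence with signal-to-noise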
# Chain of Torsin-1A-interacting protein 2 (Homo sapiens) (Q8NFQ8 whole entry, looked up): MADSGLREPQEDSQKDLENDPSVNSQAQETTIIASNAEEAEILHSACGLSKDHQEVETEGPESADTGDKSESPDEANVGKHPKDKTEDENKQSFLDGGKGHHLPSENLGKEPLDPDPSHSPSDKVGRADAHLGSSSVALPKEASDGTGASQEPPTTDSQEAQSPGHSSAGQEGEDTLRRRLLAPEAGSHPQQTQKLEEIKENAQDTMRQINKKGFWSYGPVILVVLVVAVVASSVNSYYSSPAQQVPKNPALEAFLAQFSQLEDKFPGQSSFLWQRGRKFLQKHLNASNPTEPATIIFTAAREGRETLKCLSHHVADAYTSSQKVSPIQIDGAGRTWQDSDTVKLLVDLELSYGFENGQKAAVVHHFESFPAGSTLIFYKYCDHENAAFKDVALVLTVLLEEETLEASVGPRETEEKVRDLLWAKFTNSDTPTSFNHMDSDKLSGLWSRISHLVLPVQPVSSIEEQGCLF
# [6] = optical density change of DRC41 E. coli – strain DRC41, OD650, 24 h, E. coli filamentation project, primary screen (AID 1093);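 further: MC1000 strain lacking acrAB efflux and sulA so SOS filamentation is blocked; test concentration not given here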; conditions: E. coli DRC41 growth, higher = more signal, called active from +8 up or from −8 down
# [7] = probe aLefty2 binding to arrayed compounds – biochemical, biotinylated probe, 635/667 nm fluorescence, primary screen (AID 1094); conditions: small-molecule microarray, higher = more signal;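 further: score merges spot fluorescence near 667 nm with spot signal-to-noise ratio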
# [8] = test system: Noggin (protein binding on small-molecule microarray); assay: small molecules binding Noggin protein – biochemical, 635/667 nm fluorescence, primary screen (AID 1095); conditions: 635 nm fluorescence, higher = more signal;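 further: score merges 667 nm feature fluorescence with signal to noise over triplicate slides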
# [9] = target: Neurogenic locus notch homolog protein 3 (Homo sapiens) (UniProt Q9UM47); assay: small molecules binding NOTCH3 protein – biochemical, 635/667 nm fluorescence, primary screen (AID 1096); conditions: small-molecule microarray, 635 nm fluorescence, higher = more signal
# Chain of Neurogenic locus notch homolog protein 3 (Homo sapiens) (Q9UM47 whole entry, looked up): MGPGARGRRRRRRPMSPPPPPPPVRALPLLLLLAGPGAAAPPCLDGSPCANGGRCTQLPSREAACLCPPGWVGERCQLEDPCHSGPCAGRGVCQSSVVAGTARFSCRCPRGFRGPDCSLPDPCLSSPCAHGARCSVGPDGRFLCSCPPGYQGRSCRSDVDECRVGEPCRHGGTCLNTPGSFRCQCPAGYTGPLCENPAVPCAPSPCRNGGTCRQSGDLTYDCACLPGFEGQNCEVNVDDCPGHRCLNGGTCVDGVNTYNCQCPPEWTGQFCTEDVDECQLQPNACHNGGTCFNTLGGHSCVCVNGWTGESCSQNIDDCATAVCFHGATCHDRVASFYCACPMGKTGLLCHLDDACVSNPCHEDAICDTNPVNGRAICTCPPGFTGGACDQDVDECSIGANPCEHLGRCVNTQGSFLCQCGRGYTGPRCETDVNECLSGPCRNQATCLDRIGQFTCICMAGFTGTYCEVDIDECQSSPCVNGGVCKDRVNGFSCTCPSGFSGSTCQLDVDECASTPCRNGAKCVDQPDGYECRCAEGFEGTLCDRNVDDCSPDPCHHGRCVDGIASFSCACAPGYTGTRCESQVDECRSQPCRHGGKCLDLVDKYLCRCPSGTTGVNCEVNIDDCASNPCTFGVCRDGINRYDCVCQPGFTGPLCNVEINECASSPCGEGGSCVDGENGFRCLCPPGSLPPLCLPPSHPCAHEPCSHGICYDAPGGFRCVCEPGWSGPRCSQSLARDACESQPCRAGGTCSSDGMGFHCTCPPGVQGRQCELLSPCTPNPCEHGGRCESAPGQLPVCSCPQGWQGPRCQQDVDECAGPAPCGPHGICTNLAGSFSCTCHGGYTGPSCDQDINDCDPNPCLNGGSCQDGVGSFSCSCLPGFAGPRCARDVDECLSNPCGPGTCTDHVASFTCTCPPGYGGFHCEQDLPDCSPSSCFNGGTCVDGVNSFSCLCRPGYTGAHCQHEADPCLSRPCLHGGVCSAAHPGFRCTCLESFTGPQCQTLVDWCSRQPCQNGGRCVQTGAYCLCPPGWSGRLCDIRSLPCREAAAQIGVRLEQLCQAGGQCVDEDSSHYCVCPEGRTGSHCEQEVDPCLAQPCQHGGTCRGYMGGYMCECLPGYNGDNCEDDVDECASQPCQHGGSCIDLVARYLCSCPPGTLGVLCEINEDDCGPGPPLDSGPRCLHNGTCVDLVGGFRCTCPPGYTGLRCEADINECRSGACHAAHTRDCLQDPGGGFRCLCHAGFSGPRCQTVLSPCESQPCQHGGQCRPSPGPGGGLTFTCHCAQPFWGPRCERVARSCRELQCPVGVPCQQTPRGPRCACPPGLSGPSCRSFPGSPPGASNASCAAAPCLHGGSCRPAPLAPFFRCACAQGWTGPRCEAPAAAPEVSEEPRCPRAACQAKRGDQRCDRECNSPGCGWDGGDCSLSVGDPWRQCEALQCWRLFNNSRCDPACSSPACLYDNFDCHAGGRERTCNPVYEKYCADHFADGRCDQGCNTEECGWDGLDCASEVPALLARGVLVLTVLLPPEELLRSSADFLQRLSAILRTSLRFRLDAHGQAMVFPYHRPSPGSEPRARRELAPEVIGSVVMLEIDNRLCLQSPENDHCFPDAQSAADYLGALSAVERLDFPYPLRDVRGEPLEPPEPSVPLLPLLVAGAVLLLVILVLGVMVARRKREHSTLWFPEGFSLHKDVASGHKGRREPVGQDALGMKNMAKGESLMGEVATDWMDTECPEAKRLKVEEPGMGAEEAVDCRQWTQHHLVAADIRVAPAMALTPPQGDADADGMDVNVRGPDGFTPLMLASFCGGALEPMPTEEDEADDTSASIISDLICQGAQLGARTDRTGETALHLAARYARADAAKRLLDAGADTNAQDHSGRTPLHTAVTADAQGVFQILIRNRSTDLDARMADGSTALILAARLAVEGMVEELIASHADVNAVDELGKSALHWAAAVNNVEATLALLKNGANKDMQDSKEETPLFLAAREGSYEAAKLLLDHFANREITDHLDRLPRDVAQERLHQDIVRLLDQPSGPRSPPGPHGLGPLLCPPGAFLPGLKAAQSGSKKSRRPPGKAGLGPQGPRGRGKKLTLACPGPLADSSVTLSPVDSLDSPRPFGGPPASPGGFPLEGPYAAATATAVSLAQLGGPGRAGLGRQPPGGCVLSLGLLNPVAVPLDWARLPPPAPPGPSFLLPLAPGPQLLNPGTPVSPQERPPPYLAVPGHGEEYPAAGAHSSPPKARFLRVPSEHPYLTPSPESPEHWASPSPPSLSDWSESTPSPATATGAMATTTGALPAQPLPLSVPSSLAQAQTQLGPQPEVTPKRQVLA
# [10] = probe aEGFR binding to arrayed compounds – biochemical, biotinylated probe, 635/667 nm fluorescence, primary screen (AID 1097); conditions: small-molecule microarray, higher = more signal;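 further: probe is a biotinylated anti-EGFR antibody binding compounds printed on slides; score combines fluorescence near 667 nm and signal to noise of each spot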
# [11] = test system: Plasmodium falciparum Sir2 (PF13_0152, Sir2A); assay: Plasmodium falciparum Sir2A binding compounds – biochemical, small-molecule microarray, 635 nm fluorescence, primary screen (AID 1098); conditions: fluorescence 635 nm, higher = more signal;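 further: score merges spot fluorescence intensity with its signal-to-noise ratio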
# [12] = probe aDKK1 binding to arrayed compounds – biochemical, biotinylated probe, 635/667 nm fluorescence, primary screen (AID 1099); conditions: small-molecule microarray, higher = more signal;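 further: score merges 667nm spot fluorescence with signal to noise across triplicate slides; reference of the scale not given here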
# [13] = probe aCHRDL2 binding to arrayed compounds – biochemical, biotinylated probe, 635/667 nm fluorescence, primary screen (AID 1100); conditions: small-molecule microarray, higher = more signal
# [14] = change in splice reporter luminescence, either direction, cell-based, HEK293, spliceosome inhibition project, primary screen (AID 1101); conditions: HEK293 splicing luciferase reporter, 24 h, higher = more signal, called active from +8 up or from −8 down;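 further: HEK293 cells carrying a splicing-competent luciferase reporter gene; test concentration not given here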
# [15] = target: Fibroblast growth factor 10 (Homo sapiens) (UniProt O15520); assay: compounds binding fibroblast growth factor 10 – biochemical, small-molecule microarray, 635 nm fluorescence, primary screen (AID 1102); conditions: FGF10 binding, fluorescence 635 nm, higher = more signal
# Chain of Fibroblast growth factor 10 (Homo sapiens) (O15520 whole entry, looked up): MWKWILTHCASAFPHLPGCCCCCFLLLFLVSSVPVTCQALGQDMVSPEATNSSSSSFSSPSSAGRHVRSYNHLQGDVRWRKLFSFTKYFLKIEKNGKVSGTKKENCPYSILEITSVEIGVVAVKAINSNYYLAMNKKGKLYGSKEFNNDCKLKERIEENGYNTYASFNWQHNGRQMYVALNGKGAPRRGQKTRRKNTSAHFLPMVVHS
# [16] = test system: glycogen synthase kinase-3 (GSK3A per assay name; protocol says GSK3B); assay: compounds binding glycogen synthase kinase-3 – biochemical, small-molecule microarray, 635 nm fluorescence, GSK3A, primary screen (AID 1103); conditions: fluorescence 635 nm, higher = more signal; further: the record names both GSK3A and GSK3B
# [17] = target: Epidermal growth factor receptor (Homo sapiens) (UniProt P00533); assay: compounds binding epidermal growth factor receptor – biochemical, small-molecule microarray, 635 nm fluorescence, primary screen (AID 1104); conditions: EGFR binding, higher = more signal;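 further: score merges 667 nm emission intensity with spot signal to noise over triplicate slides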
# Chain of Epidermal growth factor receptor (Homo sapiens) (P00533 whole entry, looked up): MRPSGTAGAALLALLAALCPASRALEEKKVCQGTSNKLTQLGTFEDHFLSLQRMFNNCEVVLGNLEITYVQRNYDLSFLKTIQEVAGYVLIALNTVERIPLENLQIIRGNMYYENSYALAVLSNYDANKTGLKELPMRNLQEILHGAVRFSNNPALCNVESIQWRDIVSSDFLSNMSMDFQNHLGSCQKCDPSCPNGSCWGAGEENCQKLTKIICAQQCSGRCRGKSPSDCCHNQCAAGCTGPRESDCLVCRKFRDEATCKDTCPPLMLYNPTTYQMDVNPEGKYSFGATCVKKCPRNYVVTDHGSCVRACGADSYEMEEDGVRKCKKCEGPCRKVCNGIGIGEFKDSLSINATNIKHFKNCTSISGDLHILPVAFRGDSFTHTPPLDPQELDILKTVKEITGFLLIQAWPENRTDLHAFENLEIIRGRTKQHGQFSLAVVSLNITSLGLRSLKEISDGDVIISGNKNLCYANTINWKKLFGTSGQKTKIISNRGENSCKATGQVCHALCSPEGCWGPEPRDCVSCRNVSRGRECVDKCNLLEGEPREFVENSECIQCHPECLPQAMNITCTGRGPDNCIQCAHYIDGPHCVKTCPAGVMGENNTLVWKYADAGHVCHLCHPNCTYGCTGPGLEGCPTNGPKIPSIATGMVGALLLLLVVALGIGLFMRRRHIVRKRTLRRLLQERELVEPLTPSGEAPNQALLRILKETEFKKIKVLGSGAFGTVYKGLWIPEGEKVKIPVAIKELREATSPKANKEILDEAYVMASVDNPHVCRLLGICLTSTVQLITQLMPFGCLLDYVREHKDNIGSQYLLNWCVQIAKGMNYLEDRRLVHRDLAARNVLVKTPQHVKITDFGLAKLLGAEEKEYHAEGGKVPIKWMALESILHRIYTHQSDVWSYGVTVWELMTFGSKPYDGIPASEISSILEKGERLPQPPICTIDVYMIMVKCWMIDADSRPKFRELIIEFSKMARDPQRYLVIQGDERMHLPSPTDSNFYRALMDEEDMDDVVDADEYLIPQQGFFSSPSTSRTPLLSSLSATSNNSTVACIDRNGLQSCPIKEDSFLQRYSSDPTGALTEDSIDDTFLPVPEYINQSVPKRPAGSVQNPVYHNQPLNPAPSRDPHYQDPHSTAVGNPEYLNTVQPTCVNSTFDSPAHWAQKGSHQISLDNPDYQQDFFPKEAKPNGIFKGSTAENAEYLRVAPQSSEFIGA
# [18] = target: Follistatin-related protein 3 (Homo sapiens) (UniProt O95633); assay: compounds binding follistatin-related protein 3 – biochemical, small-molecule microarray, 635 nm fluorescence, primary screen (AID 1105); conditions: FSTL3 binding, higher = more signal;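 further: score merges emission near 667 nm and signal to noise per printed spot across three slides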
# Chain of Follistatin-related protein 3 (Homo sapiens) (O95633 whole entry, looked up): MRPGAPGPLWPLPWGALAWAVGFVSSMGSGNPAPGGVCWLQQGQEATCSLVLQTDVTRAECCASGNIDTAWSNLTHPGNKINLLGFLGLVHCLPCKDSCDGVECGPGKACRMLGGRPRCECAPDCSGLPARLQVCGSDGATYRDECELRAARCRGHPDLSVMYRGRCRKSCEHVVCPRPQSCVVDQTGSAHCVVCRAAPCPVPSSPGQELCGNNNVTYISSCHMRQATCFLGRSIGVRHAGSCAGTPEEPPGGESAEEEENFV
# [19] = target: Dickkopf-related protein 1 (Homo sapiens) (UniProt O94907); assay: small molecules binding DKK1 protein – biochemical, small-molecule microarray, 635 nm fluorescence scan, primary screen (AID 1106); conditions: higher = more signal;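 further: score merges emission near 667 nm with signal to noise over three replicate slides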
# Chain of Dickkopf-related protein 1 (Homo sapiens) (O94907 whole entry, looked up): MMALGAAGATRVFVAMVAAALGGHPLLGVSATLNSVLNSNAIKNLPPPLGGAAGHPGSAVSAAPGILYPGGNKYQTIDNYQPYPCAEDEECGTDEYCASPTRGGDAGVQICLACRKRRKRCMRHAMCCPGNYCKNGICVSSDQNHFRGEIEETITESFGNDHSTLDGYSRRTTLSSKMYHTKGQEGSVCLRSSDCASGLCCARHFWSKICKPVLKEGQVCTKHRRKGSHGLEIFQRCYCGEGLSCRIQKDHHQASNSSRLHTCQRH
# [20] = test system: Inhibin beta A chain (activin A); assay: small molecules binding activin A – biochemical, small-molecule microarray, 635 nm fluorescence scan, primary screen (AID 1107); conditions: INHBA, higher = more signal;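 further: mouse activin A protein probed at 4.33 µg/mL on printed slides; score merges bound-protein fluorescence near 667 nm with spot signal-to-noise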
SMILES,composite z-score [1],z-score [2],z-score [3],z-score [4],composite z-score [5],z-score [6],composite z-score [7],composite z-score [8],composite z-score [9],composite z-score [10],composite z-score [11],composite z-score [12],composite z-score [13],z-score [14],composite z-score [15],composite z-score [16],composite z-score [17],composite z-score [18],composite z-score [19],composite z-score [20]
COCOc1ccc(Br)cc1C(=O)[C@@H]1O[C@H]1c1cccc(OC)c1,-0.0021,-1.33 (inactive),-6.67 (inactive),-0.822 (inactive),0.497,1.58 (inactive),-0.142,0.455,0.257,-0.112,0.82,-0.0616,-0.0631,-0.455 (inactive),0.152,0.117,0.284,0.16,0.219,0.849
COc1ccc(O[C@H]2C=C[C@@H](c3ccccc3)O[C@@H]2CON=C(C)CCN2CCc3nc(-c4ccccc4)c(-c4ccccc4)cc3C2)cc1,0.307,0.549 (inactive),-0.513 (inactive),-2.92 (inactive),0.607,0.669 (inactive),-0.148,0.111,-0.183,-0.133,0.51,-0.259,-0.0652,-0.365 (inactive),-0.156,-0.796,-0.538,0.0193,0.162,0.829
COc1ccc(COC(=O)NN=C2C[C@@H](O)[C@@H](O)[C@@H]3[C@@H]4C(=O)N(Cc5ccccc5)C(=O)[C@@H]4CC[C@H]23)cc1,0.413,-0.457 (inactive),-0.619 (inactive),-1.17 (inactive),0.739,-0.289 (inactive),0.287,-1.24,-0.0524,-0.13,-0.515,0.743,1.39,-0.262 (inactive),-0.259,-0.623,-0.432,-0.22,-1.15,0.0152
COc1ccc(O[C@H]2C=C[C@@H](c3ccccc3)O[C@@H]2CON=C2[C@H]3CCn4c(=O)n(-c5ccccc5)c(=O)n4[C@H]3[C@H](O)[C@@H]3O[C@H]23)cc1,1.3,-0.417 (inactive),0.444 (inactive),0.661 (inactive),0.86,-0.745 (inactive),-0.206,0.437,0.863,0.0009,0.393,0.214,-0.224,1.09 (inactive),0.464,0.417,0.318,0.584,0.288,0.338
COC(=O)C1=C(C)N(Cc2ccccc2)[C@]23O[C@](C(=O)OC)(C(=O)N2[C@@H]1c1ccccc1)C(C(=O)OC)=C3C(=O)OC,1.36,-1.68 (inactive),-2.66 (inactive),-1.85 (inactive),1.31,0.521 (inactive),-0.0228,0.551,1.12,0.0478,1.16,-0.389,-0.562,-2.35 (inactive),1.24,1.06,0.7,0.84,0.757,0.226
COC(=O)[C@H](C)NC(=O)CCC1CC(OC(=O)NCCc2ccc(F)cc2)CC2(CCCC(COC(=O)NCCC(C)C)O2)O1 (stereo not given in full),0.173,-1.79 (inactive),-0.148 (inactive),-0.104 (inactive),2.22,-0.641 (inactive),-0.209,1.06,0.49,-0.111,0.597,-0.185,-0.269,-1.56 (inactive),0.866,-0.102,0.0797,0.961,0.0468,0.299
Cc1ccc(S(=O)(=O)OC[C@H]2CN3[C@H](c4ccc(Br)cc4)[C@@H](C)CC[C@H]3C(=O)O2)cc1,1.23,-0.855 (inactive),-17.8 (active),-3.38 (inactive),1.3,2.18 (inactive),-0.259,1.24,0.323,-0.136,0.579,-0.285,-0.207,-0.649 (inactive),0.725,-0.204,-0.0807,-0.0668,0.459,0.355
CCOC(=O)[C@H](CC(C)C)NC(=O)CCC1CC(OC(=O)NCc2cccc3ccccc23)CC2(CCCC(COC(=O)NCc3cccc(C(F)(F)F)c3)O2)O1 (stereo not given in full),0.221,0.533 (inactive),0.171 (inactive),0.289 (inactive),0.135,0.294 (inactive),-0.251,0.582,0.359,-0.137,0.0007,-0.167,-0.346,-0.349 (inactive),0.475,0.362,0.508,0.346,0.491,-0.0188
CCOC(=O)[C@H](CC(C)C)NC(=O)CCC1CC(OC(=O)NCc2ccc3c(c2)OCO3)CC2(CCCC(COC(=O)NCC3CCCCC3)O2)O1 (stereo not given in full),1.24,0.192 (inactive),-0.0848 (inactive),-0.113 (inactive),1.49,0.409 (inactive),-0.323,0.553,1.09,-0.109,0.74,-0.209,-0.62,-0.266 (inactive),0.651,0.532,0.379,1.22,0.681,-0.0703
COC(=O)CC=C[C@@H](C)[C@H](OCc1cccc(-c2ccccc2)c1)C1CCCCC1,-0.526,1.44 (inactive),-0.915 (inactive),1.45 (inactive),-0.311,0.109 (inactive),-0.321,-0.274,-0.395,-0.27,-0.632,-0.416,-0.223,-0.102 (inactive),-0.127,-1.21,0.371,0.736,0.352,1.97
CSCC[C@@H]1NC(=O)CC=C[C@@H](C)COC(=O)[C@@H](C)COC1=O,1.21,0.506 (inactive),-0.463 (inactive),-0.318 (inactive),0.0424,0.59 (inactive),-0.103,0.882,-0.142,-0.197,-0.0958,-0.417,-0.816,-0.0857 (inactive),-0.0586,0.812,0.0541,-0.149,-0.18,0.705
CON=C1[C@H]2CCn3c(=O)n(-c4ccccc4)c(=O)n3[C@H]2[C@H](O)[C@@H]2O[C@H]12,0.887,-1.57 (inactive),-1.81 (inactive),2.3 (inactive),0.456,-0.114 (inactive),-0.205,1.02,0.646,-0.177,0.555,-0.198,-0.67,-0.871 (inactive),0.556,0.81,0.599,0.488,0.332,0.141
CC(=O)OC[C@H]1OC(ON=CC[C@@H]2C=C[C@H](OC(C)=O)[C@@H](COC(C)=O)O2)[C@H](OC(C)=O)[C@@H](OC(C)=O)[C@@H]1OC(C)=O (stereo not given in full),1.4,-0.763 (inactive),0.17 (inactive),-0.64 (inactive),0.828,-0.16 (inactive),0.106,0.612,0.448,0.145,0.119,-0.0393,0.265,0.632 (inactive),0.384,0.0032,0.261,-0.368,-0.416,-2.75
CCOC(=O)CCN1C(=O)[C@H]2[C@H]3[C@H](O)[C@H](O)CC(=NOCC(C)C)[C@H]3CC[C@H]2C1=O,-0.309,0.199 (inactive),0.307 (inactive),0.0797 (inactive),0.22,0.251 (inactive),0.096,0.109,-0.0186,-0.15,-0.108,0.16,0.782,0.108 (inactive),-0.147,-0.239,0.214,-0.276,-0.0273,0.617
C=Cc1ccc([C@H]2N[C@H](C(=O)O)CC[C@@H]2C)cc1,-1.29,-0.382 (inactive),-0.261 (inactive),-0.676 (inactive),-0.447,0.58 (inactive),0.0772,0.0295,0.417,-0.0349,-0.642,0.178,0.02,0.0747 (inactive),0.741,-0.88,0.14,0.505,0.723,0.363
CCN1C(=O)[C@H]2[C@H]3[C@H](O)[C@H](O)CC(=NOC[C@H]4O[C@H](c5ccccc5)C=C[C@@H]4Oc4ccc(OC)cc4)[C@@H]3CC[C@H]2C1=O,1.28,-0.125 (inactive),-0.653 (inactive),-0.175 (inactive),0.996,0.964 (inactive),-0.0271,0.738,1.11,-0.0085,0.605,0.0709,-0.187,0.387 (inactive),0.809,0.62,0.452,0.616,0.85,-0.0495
COC(=O)[C@@H]1CC[C@@H](C)[C@H](c2ccc(Br)cc2)N1,0.265,0.0156 (inactive),-0.179 (inactive),-0.116 (inactive),-0.188,0.104 (inactive),-0.0943,0.255,-0.275,-0.125,0.644,-0.013,-0.0951,-0.203 (inactive),-0.0342,-0.0839,0.185,-0.155,0.133,0.987
CC(=O)OC[C@H]1O[C@H](CC=NO[C@H](C)c2cn([C@H](CO)Cc3ccccc3)nn2)C=C[C@@H]1OC(C)=O,1.34,1.36 (inactive),1.34 (inactive),1.4 (inactive),1.06,0.655 (inactive),-0.0998,0.61,1,0.009,0.95,-0.154,-0.357,0.67 (inactive),0.945,0.926,0.569,0.995,1.43,-0.143
